Source: the supplement of paper PMC11732987, “Enantioselective OTUD7B fragment discovery through chemoproteomics screening and high-throughput optimisation” (Communications Chemistry, 2025)

Assays:
Experiment in all cases: log2 ratio of Biotin-Ahx-Ub-VS probe labelling (fragment/DMSO); higher = less target engagement (more negative = stronger competition), active = hit call of the paper (q ≤ 0.05, log2 ratio ≤ -1)
Details in all cases: compound concentration: 200 uM; treatment time: 3 h
[1] = target: USP34 (UniProt Q70CQ2)
In short: (§1)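 HEK293T lysate, 495 µg per sample in Tris/CHAPS/IGEPAL buffer with protease inhibitors, was treated in triplicate with fragment at 200 µM or vehicle for 3 h and then with Biotin-Ahx-Ub-VS at 0.5 µM final for 1 h. Labelled DUBs were NeutrAvidin-enriched, digested with LysC and trypsin, and run by diaPASEF LC-MS/MS. Spectronaut label-free quantities were global-median-normalised, and values are average log2 fragment/vehicle ratios by unpaired t-test on proteins with ≥2 unique peptides.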

[2] = target: T1, USP36 (UniProt Q9P275)
T1 sequence (whole entry): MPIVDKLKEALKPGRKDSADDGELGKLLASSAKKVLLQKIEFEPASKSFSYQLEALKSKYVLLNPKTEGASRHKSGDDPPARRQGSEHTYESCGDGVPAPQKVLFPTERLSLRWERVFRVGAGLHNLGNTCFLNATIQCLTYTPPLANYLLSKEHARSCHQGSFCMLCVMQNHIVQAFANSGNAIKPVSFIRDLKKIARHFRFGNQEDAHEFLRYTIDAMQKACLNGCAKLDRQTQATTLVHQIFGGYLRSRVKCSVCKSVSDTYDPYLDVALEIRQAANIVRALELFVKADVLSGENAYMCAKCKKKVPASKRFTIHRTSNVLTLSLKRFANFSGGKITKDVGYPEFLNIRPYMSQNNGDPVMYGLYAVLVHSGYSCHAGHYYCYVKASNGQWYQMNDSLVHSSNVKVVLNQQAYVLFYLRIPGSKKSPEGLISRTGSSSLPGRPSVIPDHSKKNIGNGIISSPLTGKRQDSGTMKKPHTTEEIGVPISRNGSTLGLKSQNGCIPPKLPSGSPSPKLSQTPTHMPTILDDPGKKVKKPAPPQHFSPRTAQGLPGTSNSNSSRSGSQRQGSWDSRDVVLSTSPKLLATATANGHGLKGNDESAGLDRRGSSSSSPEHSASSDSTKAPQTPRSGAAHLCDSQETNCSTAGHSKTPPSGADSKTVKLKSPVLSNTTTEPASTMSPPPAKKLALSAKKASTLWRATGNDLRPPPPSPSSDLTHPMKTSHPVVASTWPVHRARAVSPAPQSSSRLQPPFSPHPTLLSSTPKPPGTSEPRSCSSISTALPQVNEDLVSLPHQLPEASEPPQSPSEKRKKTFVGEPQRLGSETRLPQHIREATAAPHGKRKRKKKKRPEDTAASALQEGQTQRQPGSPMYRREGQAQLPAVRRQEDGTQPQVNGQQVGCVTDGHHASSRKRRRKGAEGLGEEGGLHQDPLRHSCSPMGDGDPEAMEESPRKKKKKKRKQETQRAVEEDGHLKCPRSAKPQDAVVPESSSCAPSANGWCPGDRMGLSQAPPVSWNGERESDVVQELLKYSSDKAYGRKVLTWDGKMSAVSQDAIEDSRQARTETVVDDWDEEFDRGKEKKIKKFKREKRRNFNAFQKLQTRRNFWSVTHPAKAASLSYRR
In short: as §1

[3] = target: T2, USP38 (UniProt Q8NB14)
T2 sequence (whole entry): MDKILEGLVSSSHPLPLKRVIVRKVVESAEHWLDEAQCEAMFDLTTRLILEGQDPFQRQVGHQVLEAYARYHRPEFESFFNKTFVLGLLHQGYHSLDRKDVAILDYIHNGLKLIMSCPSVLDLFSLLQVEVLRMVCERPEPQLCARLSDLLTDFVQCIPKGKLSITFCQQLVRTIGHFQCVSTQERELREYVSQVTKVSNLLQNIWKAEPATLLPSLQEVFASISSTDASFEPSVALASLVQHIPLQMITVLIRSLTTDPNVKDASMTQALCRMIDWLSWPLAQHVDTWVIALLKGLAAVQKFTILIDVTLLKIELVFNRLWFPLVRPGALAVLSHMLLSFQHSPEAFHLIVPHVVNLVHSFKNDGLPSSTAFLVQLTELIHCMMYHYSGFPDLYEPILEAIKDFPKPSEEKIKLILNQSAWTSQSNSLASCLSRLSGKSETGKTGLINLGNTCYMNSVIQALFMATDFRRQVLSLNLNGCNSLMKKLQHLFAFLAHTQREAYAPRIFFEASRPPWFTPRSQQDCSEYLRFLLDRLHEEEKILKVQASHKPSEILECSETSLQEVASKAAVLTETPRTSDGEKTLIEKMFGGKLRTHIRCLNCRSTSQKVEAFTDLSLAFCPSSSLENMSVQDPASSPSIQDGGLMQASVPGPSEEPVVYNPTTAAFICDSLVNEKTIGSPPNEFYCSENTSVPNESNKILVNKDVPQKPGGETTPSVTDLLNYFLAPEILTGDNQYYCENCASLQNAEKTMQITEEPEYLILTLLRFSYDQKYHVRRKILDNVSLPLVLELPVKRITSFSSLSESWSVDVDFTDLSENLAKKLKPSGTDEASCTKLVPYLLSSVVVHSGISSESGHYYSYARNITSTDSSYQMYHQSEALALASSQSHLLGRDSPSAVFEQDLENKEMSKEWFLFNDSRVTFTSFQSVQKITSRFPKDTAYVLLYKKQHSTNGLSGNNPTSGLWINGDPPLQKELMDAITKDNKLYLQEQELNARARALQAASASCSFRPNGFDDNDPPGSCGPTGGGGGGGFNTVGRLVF
In short: as §1

[4] = target: T3, USP39 (UniProt Q53GS9)
T3 sequence (whole entry): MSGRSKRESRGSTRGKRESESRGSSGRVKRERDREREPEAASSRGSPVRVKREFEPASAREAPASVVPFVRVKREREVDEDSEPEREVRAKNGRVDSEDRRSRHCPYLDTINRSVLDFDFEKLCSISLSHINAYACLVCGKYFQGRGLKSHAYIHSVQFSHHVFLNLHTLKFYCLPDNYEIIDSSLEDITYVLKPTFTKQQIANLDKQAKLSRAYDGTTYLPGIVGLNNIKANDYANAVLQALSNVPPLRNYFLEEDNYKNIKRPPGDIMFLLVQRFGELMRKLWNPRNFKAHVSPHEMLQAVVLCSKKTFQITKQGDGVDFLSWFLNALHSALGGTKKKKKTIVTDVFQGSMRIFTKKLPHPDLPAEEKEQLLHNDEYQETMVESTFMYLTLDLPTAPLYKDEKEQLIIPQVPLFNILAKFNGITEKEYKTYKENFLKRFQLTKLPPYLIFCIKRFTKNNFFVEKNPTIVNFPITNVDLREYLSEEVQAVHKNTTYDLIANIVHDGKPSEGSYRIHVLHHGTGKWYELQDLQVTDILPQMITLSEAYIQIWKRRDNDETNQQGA
In short: as §1

[5] = target: T4, USP4 (UniProt Q13107)
T4 sequence (whole entry): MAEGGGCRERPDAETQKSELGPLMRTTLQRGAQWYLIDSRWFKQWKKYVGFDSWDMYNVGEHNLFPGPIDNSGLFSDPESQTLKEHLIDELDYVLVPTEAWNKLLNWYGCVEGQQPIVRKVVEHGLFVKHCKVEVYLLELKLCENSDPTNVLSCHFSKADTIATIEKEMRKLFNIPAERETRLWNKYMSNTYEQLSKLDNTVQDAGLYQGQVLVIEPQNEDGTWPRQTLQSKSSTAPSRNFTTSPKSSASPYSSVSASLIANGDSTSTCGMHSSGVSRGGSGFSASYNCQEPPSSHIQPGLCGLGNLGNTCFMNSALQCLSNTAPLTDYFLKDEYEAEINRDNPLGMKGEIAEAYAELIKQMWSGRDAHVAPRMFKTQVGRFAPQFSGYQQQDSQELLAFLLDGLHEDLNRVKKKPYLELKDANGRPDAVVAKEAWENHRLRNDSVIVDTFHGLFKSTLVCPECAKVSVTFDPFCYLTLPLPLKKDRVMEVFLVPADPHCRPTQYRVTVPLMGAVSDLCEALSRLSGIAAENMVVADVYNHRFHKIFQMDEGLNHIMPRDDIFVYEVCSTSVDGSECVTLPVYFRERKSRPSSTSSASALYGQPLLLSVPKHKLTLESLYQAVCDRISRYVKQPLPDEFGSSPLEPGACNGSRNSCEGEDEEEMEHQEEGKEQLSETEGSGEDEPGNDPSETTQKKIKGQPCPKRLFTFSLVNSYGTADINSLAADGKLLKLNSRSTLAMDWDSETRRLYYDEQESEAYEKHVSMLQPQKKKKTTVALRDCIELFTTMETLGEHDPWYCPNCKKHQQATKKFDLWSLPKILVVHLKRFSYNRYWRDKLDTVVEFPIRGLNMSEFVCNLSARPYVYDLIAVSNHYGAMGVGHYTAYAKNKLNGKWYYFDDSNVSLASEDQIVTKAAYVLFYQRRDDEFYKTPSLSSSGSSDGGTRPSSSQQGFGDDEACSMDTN
In short: as §1

Measured: log2 ratio of Biotin-Ahx-Ub-VS probe labelling

Sequence of USP34 (Q70CQ2 whole entry, the tested form may be a part): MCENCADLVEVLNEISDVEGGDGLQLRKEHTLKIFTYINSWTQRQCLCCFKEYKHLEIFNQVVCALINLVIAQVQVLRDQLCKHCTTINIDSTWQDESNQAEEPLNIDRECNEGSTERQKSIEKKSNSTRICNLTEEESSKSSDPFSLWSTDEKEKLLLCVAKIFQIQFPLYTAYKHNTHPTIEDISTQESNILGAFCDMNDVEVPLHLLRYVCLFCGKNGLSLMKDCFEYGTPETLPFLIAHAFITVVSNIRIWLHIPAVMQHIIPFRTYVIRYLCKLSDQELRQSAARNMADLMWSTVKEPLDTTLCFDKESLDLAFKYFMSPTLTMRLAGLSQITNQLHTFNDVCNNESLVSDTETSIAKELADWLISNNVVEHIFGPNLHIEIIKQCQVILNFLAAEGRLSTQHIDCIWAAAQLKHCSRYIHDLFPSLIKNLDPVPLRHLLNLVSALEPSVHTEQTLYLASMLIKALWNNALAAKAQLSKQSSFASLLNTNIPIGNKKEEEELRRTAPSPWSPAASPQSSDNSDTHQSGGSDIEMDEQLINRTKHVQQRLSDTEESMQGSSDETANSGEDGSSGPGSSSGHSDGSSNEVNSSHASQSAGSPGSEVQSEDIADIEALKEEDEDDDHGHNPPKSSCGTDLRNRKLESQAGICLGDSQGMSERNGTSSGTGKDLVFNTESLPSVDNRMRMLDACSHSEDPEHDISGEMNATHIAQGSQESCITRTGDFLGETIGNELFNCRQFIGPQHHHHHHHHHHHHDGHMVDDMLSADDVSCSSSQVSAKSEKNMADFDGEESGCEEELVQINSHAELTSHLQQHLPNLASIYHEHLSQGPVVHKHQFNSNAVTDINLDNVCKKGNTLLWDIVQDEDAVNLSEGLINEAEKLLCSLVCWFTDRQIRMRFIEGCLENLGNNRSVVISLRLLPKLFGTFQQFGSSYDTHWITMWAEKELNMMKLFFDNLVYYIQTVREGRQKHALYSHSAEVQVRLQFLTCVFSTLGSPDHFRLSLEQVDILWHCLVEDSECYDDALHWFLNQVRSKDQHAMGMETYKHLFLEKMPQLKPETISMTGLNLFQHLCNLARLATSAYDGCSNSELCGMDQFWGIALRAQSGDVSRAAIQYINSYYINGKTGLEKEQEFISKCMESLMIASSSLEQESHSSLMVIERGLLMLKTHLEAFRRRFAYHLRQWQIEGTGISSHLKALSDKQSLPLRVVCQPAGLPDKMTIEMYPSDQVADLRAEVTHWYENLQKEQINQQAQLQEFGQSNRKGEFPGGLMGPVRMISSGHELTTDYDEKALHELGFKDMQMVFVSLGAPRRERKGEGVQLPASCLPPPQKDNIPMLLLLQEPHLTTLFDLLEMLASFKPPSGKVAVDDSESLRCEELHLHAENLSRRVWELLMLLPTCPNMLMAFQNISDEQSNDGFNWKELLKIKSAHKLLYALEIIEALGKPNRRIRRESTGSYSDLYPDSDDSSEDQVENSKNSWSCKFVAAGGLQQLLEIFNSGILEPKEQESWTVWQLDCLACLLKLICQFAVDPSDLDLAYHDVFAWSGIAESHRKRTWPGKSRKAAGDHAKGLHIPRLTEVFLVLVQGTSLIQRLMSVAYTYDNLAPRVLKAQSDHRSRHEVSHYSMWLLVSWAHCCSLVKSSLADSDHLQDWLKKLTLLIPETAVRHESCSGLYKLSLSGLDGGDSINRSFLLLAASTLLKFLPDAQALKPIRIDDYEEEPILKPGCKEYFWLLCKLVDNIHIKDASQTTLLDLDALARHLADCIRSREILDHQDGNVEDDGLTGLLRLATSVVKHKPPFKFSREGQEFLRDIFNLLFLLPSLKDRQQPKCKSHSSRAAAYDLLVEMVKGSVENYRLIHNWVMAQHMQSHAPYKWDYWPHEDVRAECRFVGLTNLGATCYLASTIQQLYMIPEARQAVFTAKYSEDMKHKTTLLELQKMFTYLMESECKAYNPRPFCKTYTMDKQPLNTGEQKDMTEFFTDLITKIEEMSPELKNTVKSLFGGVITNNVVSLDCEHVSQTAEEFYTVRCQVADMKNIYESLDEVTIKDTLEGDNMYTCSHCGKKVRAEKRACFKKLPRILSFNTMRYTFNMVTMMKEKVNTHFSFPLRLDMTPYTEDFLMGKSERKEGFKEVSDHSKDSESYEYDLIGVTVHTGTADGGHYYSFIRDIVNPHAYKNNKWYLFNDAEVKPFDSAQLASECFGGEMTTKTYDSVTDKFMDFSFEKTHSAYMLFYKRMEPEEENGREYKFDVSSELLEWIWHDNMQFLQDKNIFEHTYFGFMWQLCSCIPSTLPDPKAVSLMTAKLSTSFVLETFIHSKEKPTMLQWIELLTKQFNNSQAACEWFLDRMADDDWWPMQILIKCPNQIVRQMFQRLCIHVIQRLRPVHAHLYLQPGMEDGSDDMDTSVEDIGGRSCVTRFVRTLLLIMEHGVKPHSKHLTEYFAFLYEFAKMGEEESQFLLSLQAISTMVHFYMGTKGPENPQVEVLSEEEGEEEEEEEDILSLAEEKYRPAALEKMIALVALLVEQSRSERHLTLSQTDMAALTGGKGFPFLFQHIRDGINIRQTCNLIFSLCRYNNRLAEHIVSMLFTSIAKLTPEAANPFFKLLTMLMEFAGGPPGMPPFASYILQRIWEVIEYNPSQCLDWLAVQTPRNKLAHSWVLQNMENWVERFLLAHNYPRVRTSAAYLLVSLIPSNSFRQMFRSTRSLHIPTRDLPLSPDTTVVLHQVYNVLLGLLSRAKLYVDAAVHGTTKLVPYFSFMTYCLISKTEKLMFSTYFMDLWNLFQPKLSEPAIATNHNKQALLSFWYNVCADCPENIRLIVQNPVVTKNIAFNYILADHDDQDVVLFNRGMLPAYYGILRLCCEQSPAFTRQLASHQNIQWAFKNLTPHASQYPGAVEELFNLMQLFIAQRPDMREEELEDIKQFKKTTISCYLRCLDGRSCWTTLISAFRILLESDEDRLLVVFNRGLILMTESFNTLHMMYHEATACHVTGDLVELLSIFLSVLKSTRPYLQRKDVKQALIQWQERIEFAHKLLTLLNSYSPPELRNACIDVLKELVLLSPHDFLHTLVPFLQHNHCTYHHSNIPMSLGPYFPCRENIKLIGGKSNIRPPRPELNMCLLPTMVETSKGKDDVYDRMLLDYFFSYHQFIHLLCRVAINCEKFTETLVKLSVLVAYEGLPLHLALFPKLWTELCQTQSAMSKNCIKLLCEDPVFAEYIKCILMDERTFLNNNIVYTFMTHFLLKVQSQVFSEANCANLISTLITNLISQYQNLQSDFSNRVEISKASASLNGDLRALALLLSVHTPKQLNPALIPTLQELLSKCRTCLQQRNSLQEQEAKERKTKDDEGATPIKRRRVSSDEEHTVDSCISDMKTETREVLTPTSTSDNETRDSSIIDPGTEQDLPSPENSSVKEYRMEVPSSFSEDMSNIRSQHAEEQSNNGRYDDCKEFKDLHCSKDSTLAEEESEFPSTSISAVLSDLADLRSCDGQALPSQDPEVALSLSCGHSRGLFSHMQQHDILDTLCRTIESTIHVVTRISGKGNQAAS

O=C(CCl)N1CCc2nc[nH]c2C1c1ccc(Cl)cc1 (stereo not given)
inactive: [1] -0.355 | [2] -0.00322 | [3] -0.0469 | [4] 0.0317 | [5] -0.375
